Compound activity from PubChem.
Only some compounds are listed: those with a hit (about 12% of all), similar ones and a draw of the others.
G9a block – G9a (human) methyltransferase inhibition. Q96KQ7. G9a H3K9 monomethylation, AlphaScreen, 2 h. Potency, µM (highest dose often 102 µM), actives largely listed as inhibitors. 350,000 compounds, 8.8% hits. AID 504332; also: nearly all actives have a fitted effect of over 75% in size
Target sequence (Q96KQ7 913-1193 limits assumed): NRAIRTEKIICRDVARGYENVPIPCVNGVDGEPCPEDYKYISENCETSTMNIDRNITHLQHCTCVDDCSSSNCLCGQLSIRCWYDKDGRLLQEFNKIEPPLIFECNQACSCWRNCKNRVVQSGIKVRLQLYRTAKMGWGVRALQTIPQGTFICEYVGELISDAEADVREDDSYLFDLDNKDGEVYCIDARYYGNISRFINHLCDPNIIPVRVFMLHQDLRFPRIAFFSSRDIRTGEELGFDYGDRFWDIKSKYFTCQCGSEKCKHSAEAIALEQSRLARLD
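Quantitative HTS format: methyltransferase activity on a biotin-tagged H3K9 peptide is measured by AlphaScreen, using a rabbit anti-monomethyl-H3K9 antibody with streptavidin donor and anti-IgG acceptor beads. Final levels are 20 nM enzyme, 500 nM peptide, 20 uM SAM; 2 h RT.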
Sfp PPTase inh – Sfp phosphopantetheinyl transferase inhibition; Q9F4F7; Potency, µM, usual class: inhibitors; Biochemical Sfp PPTase activity, qHTS; AID 1490; 310,000 compounds, 3.5% hits;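 also: the enzyme is Sfp with the accession as filed and its product quenches rhodamine fluorescence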
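Fluorescence-quenching assay with 15 nM Sfp, 5 uM rhodamine-CoA and 12.5 uM BHQ-2-labelled ybbR peptide in pH 7.6 Hepes/MgCl2 buffer. Enzyme was pre-incubated with compound for 15 min at room temperature. Rate was taken from the 30-min fluorescence change (525/598 nm).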
BAZ2B block – blocks human BAZ2B; Q9UIF8; AlphaScreen BAZ2B-H3K14Ac peptide displacement; Potency, µM (series often up to 114 µM), actives largely listed as inhibitors; 360,000 compounds, 4.4% hits; also: nearly all actives have a fitted effect of over 60% in size
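AlphaScreen displacement of biotin-H3(5-23)K14Ac peptide (50 nM final) from BAZ2B (50 nM final) in PBS pH 7.4, 0.01% Tween-20; complex preformed 30 min RT, then compounds (top 110 uM) 30 min RT, beads 20 min dark.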
JMJD2A Tudor – blocks the human JMJD2A Tudor domain | O75164 | AlphaScreen JMJD2A-Tudor / H3K4me3 peptide binding | Potency, µM (series often up to 114 µM), hits mostly inhibitors | 390,000 compounds, 4.4% hits | AID 504339; also: nearly all actives have a fitted effect of over 50% in size
TDP1 block – inhibitors of human tyrosyl-DNA phosphodiesterase TDP1; Q9NUW8; recombinant TDP1, AlphaScreen DNA substrate cleavage; Potency, µM (series often up to 130 µM), usual class: inhibitors; 350,000 compounds, 0.28% hits; AID 485290; also: nearly all actives have a fitted effect of over 40% in size
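Here, a 5' biotin and 3' phosphotyrosine-FITC DNA oligonucleotide reports Tdp1 activity: intact substrate bridges AlphaScreen beads, while cleavage leaves a 3' phosphate and drops signal. All incubations at room temperature.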
HP1b binding inh – blocks HP1-beta chromodomain binding to methylated histone tails; 390,000 compounds, 0.56% hits; P83916; AID 540317; AlphaScreen HP1-beta / biotin-H3K9me3 peptide binding; Potency, µM (titrated, usually from 114 µM), usual class: inhibitors; also: nearly all actives have a fitted effect of over 70% in size
Target sequence (P83916 whole entry, looked up): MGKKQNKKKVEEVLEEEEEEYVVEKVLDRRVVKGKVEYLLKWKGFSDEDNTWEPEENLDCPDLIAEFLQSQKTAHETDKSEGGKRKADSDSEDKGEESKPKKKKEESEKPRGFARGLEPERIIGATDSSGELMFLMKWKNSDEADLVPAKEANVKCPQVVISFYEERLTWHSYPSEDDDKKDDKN
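AlphaScreen: HP1-beta (50 nM) preformed 30 min with biotin-H3(1-18)K9me3 peptide (50 nM) in PBS pH 7.4, 0.01% Tween-20. Compound added for 30 min at RT, then streptavidin donor/nickel chelate acceptor beads (10 ug/mL) for 30 min.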
Of the large screens only hits and unclear results are named; the others gave an inactive call; ! = not confirmed by another sample. Calls follow the shape of the dose curve; as a rule, active = well fitted curve in the direction sought with a large enough effect; inconclusive = small, poorly fitted or top-dose-only effect, or another doubt; inactive = no such curve, though single readings can be large; an effect the other way counts as inactive or inconclusive.

N#C/C(=C\c1ccc(O)c([N+](=O)[O-])c1)c1nc2ccccc2s1	G9a block 4µM, BAZ2B block 25µM, JMJD2A Tudor 20µM, HP1b binding inh inconclusive
O=[N+]([O-])c1cccc(OCC(O)CN2CCN(S(=O)(=O)c3cc(Cl)ccc3Cl)CC2)c1 (centres undefined)	G9a block inconclusive, JMJD2A Tudor inconclusive
O=C(O)/C(=C\c1ccccc1OC(F)F)Sc1nnc(-c2ccc(F)cc2)o1	none
COc1cc2c(CCNC(C)=O)c[nH]c2cc1O	G9a block 20µM! (no result: Sfp PPTase inh, BAZ2B block)
CCC1(c2ccccc2)NC(=O)N(CC(=O)Nc2cc(S(=O)(=O)N3CCCCC3)ccc2N(C)C)C1=O (centres undefined)	none (no result: Sfp PPTase inh)
C=CCOc1ccc(CNn2cn[nH]c2=S)cc1OCC	Sfp PPTase inh inconclusive, JMJD2A Tudor 8.91µM
CC(Sc1ncn[nH]1)C(=O)NCc1ccccc1 (centres undefined)	none
CCOC(=O)C1CCN(C(=O)c2cc(S(=O)(=O)N3CCCCCC3)ccc2OC)CC1	none (no result: Sfp PPTase inh, TDP1 block)
CCOc1ccccc1C(=O)N(Cc1ccc(N(C)C)cc1)CC1CCCO1 (centres undefined)	G9a block inconclusive, BAZ2B block inconclusive, JMJD2A Tudor inconclusive (no result: Sfp PPTase inh)
CC1CCN(CCCn2c(=S)[nH]c3c(sc4ccc([N+](=O)[O-])cc43)c2=O)CC1	G9a block 40µM, Sfp PPTase inh 56µM
CC(=O)Nc1ccc(SCC(=O)Nc2cc(C)on2)cc1	G9a block 45µM, Sfp PPTase inh inconclusive
O=C(Oc1cccc2cccnc12)c1ccc(Br)o1	G9a block inconclusive, BAZ2B block 50.1µM
CN(C)C(=S)Nc1cccc(-c2n[nH]c(=S)o2)c1	G9a block 22µM, JMJD2A Tudor inconclusive
CCn1cc(CCC(=O)O)c(C)n1	G9a block 45µM
CCC(=O)N1c2ccccc2CC1C(=O)NCc1cc(OC)ccc1OC (centres undefined)	none (no result: Sfp PPTase inh)
CCN(CC)CCn1c2c(c(SCC(=O)Nc3cccc(C(F)(F)F)c3)nc1=O)CCC2	none (no result: Sfp PPTase inh)
Cc1cc(S(=O)(=O)Nc2ccc(C(=O)N3CCN(c4ccccc4O)CC3)cc2)ccc1F	none
Cc1ccc(NC(=S)NC(=O)C2CCCC2)cc1C	G9a block 35µM
O=C(NCc1ccccn1)C1Nc2ccc(C(F)(F)F)cc2C2C=CCC12 (centres undefined)	JMJD2A Tudor inconclusive (no result: G9a block, Sfp PPTase inh, BAZ2B block, TDP1 block)
CN(C)C(=O)CSc1nc(-c2ccccc2)c(-c2ccccc2)o1	G9a block 13µM, BAZ2B block inconclusive, HP1b binding inh inconclusive
COc1ccc(Nc2cc(C(=O)NCc3ccco3)c3ccccc3n2)c(OC)c1	G9a block inconclusive, BAZ2B block 50µM, JMJD2A Tudor inconclusive
COc1ccccc1N1CCN(c2ncnc3c2c(-c2ccccc2)cn3-c2cccc(C)c2)CC1	BAZ2B block inconclusive (no result: Sfp PPTase inh)
Fc1ccc(C[n+]2csc3ccccc32)cc1	G9a block inconclusive, Sfp PPTase inh 45µM, BAZ2B block 56µM, JMJD2A Tudor inconclusive
COc1cccc(OC)c1OCCCOc1ccc(C)cc1Br	Sfp PPTase inh inconclusive
O=C(Nc1ccc(Oc2ccccc2)nc1)C1CCCCN1Cc1ccc(O)cc1 (centres undefined)	none (no result: JMJD2A Tudor, HP1b binding inh)
CC(=O)NC(CC(=O)OCC(=O)c1ccc(NC(=O)CC(C)C)cc1)c1ccccc1 (centres undefined)	BAZ2B block inconclusive, JMJD2A Tudor inconclusive, TDP1 block 45µM, HP1b binding inh inconclusive (no result: Sfp PPTase inh)
O=C(/C(=C(\O)c1ccccc1)c1ncc[nH]1)c1ccccc1	none
O=C(NCCc1ccccc1)c1ccc2c(c1)OCCCO2	G9a block 32µM
O=c1c2ccccc2nc(N/N=C/c2ccc(O)cc2)n1O	G9a block inconclusive, Sfp PPTase inh 35.5µM
O=C1/C(=C/c2cccc(Br)c2)SC(=S)N1/N=C/c1cc([N+](=O)[O-])ccc1O	G9a block 40µM, BAZ2B block 35µM, JMJD2A Tudor inconclusive (no result: TDP1 block)
NC(=S)Cc1nc(-c2ccccc2)cs1	G9a block inconclusive, Sfp PPTase inh 56µM, BAZ2B block inconclusive, HP1b binding inh inconclusive
Cc1ccc(C(=O)CCC(=O)N2CCN(C(=O)c3ccco3)CC2)cc1	none
COc1ccc(-c2cn(CCC(=O)NCc3ccc(C)cc3)c(CCN)n2)cc1	BAZ2B block inconclusive, JMJD2A Tudor inconclusive (no result: Sfp PPTase inh)
CC(=O)Nc1ccc(-c2nnc3n(CC(C)C)c(=O)c4ccccc4n23)cc1	G9a block inconclusive, JMJD2A Tudor inconclusive (no result: Sfp PPTase inh)
COc1ccc(C(=O)Nc2cccnc2Cl)cc1OC	BAZ2B block inconclusive (no result: TDP1 block)
CCOC(=O)C1CCN(C(=O)C(=O)Nc2ccc3nc4n(c(=O)c3c2)CCCCC4)CC1	none (no result: TDP1 block)
COc1cccc(NC2c3ccccc3C(=O)N2Cc2ccccc2Cl)c1 (centres undefined)	none (no result: G9a block, TDP1 block)
CCN(CC)c1ccc(NC(=O)COc2ccccc2C)cc1S(=O)(=O)Nc1ccccc1OC	G9a block 10µM, Sfp PPTase inh 20µM, JMJD2A Tudor inconclusive, HP1b binding inh inconclusive
CCOc1ccc(N=C2NC(=O)/C(=C/C(=O)OC)S2)cc1	none
O=C(/C=C/c1cccs1)N1CCCC1	none (no result: TDP1 block)
